A selection: hits, their analogues and other compounds. The true share with any hit is near 2.6%.
KLF5 inhibitor: kruppel-like factor 5 inhibition; DLD-1 KLF5 promoter-luciferase reporter, luminescence; AID 1700; hit rate 0.23% among 290,000; inhibition, % at 5 µM;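 active = inhibition above a per-plate limit of that plate's mean compound inhibition plus 3 SD, cut at about 60% in these data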;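 also: 0% = DMSO wells and 100% = LY294002 at 200 µM; higher means less KLF5 promoter-driven luciferase light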
BaF3 parental: reduces parental Ba/F3 cell viability, JAK2V617F counter-screen. hit rate 1.1% among 220,000. inhibition, % at 5.6 µM. CellTiter-Glo ATP luminescence;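 active = inhibition above a per-campaign cutoff, the mean inhibition of all tested compounds plus 3 SD, cut at about 27% in these data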;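 also: 0% = DMSO wells and 100% = JAK Inhibitor I control wells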
IEC-6 cytotox: IEC-6 cytotoxicity, counter-screen for KLF5 inhibitors | luminescence viability | inhibition, % at 5 µM | hit rate 0.78% among 290,000 | AID 1825; in the data active = inhibition above about 22%;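 also: 0% = plate median of test compound wells and 100% = cytotoxic reference compound wells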
Ba/F3 V617F tox: reduce viability of Ba/F3 cells dependent on JAK2V617F | Ba/F3 EpoR-JAK2V617F viability, ATP luminescence | hit rate 1.1% among 220,000 | inhibition, % at 5.6 µM;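 active = inhibition above the campaign mean plus 3 SD over all tested compounds, cut at about 24% in these data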;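 also: cytokine-independent growth of Ba/F3 cells driven by EpoR plus mutant JAK2; 0% = DMSO-treated cells and 100% = JAK inhibitor I control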
FID counter: counter-screen for HCV NS3 helicase inhibitors: DNA intercalator displacement; DNA fluorescent intercalator displacement, fluorescence; inhibition, % at 7.9 µM; hit rate 0.17% among 290,000; in the data active = inhibition above about 37%;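 also: 0% = vehicle and 100% = reference compound; higher means more ethidium bromide displaced from hairpin DNA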
GPR7 antag: blocks human GPR7 receptor signaling. P48145. GPR7-expressing cells, fluorescence antagonist assay. inhibition, % at 4.4 µM. hit rate 1.1% among 290,000; in the data active = inhibition above about 16%, passing the limit was not always enough;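 also: cells stimulated with the agonist NPW; 0% = agonist with vehicle and 100% = vehicle without agonist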
Target sequence (P48145 whole entry, looked up): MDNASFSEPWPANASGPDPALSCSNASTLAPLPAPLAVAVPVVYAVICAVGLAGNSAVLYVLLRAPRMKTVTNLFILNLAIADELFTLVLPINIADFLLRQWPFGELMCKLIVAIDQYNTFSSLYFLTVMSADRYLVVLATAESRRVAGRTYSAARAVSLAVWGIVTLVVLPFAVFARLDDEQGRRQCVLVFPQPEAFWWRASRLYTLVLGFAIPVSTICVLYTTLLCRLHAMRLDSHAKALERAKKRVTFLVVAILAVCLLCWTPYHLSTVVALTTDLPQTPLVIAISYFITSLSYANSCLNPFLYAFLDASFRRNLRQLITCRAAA
Starred values were filed as active, the others as inactive; · = no result given; ! = a repeat was not active.

SMILES	KLF5 inhibitor	BaF3 parental	IEC-6 cytotox	Ba/F3 V617F tox	FID counter	GPR7 antag
COc1ccc(C2NCCc3c2[nH]c2ccccc32)cc1COc1ccc(F)cc1 (configuration not stated)	5	7	-4	5	25	46*
CCOc1ncccc1C(=O)OCC(=O)c1ccc(Cl)s1	-14	3	-3	-1	-9	-1
COc1ccc(C(=O)N2CCC(c3ccccc3)CC2)c(OC)c1OC	-8	3	-5	0	-31	20*
O=[N+]([O-])c1cc(/C=N/NC(=S)Nc2ccccc2Cl)ccc1Cl	0	0	8	-3	13	30*
C=CCn1c(CSc2ccccc2[N+](=O)[O-])n[nH]c1=S	-23	·	6	·	-4	3
c1ccc(SCc2cn3cccnc3n2)nc1	-3	8	4	5	-3	-10
C=CCn1cc(/C=N/Nc2nc3ccccc3[nH]2)c2ccccc21	-31	3	23*	1	-1	-7
Cc1cc(-c2n[nH]c(=S)n2Cc2ccccc2)cs1	-29	0	7	-6	-12	22*
CCOc1cccc(-c2c(C(=O)N/N=C(\C)c3ccccn3)nnn2-c2nonc2N)c1	58	·	52*	·	-35	-8
CN(C)C(=O)Nc1ccc(F)cc1F	-20	0	4	-3	-1	-5
Cc1cccc(C(P(=O)(c2ccccc2)c2ccccc2)P(=O)(c2ccccc2)c2ccccc2)n1	9	1	2	-4	-34	12
CCc1ccc(N(C2C=CS(=O)(=O)C2)S(=O)(=O)c2ccccc2)cc1 (configuration not stated)	4	2	3	-3	-12	7
Cc1ccc(C(=O)N(C)c2ccc(OCC(=O)N3c4ccc(C)cc4C4CN(C)CCC43)cc2)cc1 (configuration not stated)	-44	13	-1	7	10	4
Cc1nc(NC(=O)C2CCCC2)sc1Cc1ccc2c(c1)OCO2	-17	2	-2	-3	-8	-8
CCOC(=O)CSc1nnc(COc2ccc3ccccc3c2)o1	-33	·	3	·	-32	-8
CC1=NN(Cc2ccccc2)C(=O)C1C(c1ccccc1)C(C#N)C#N (configuration not stated)	-31	-1	2	-1	-10	6
CN(C)CCCNC(=O)c1cc(Br)ccc1Cl	-26	1	4	-1	-2	-5
O=C(CNc1ccc2c(c1)OCO2)N/N=C\c1cn(Cc2ccc(F)cc2)c2ccccc12	-17	4	-4	1	-8	0
CCOC(=O)c1cnn2c(C(F)(F)F)cc(-c3ccccc3)nc12	-28	8	1	1	-11	-2
O=C(Nc1ccc(OC(F)(F)F)cc1)Nc1cccc([N+](=O)[O-])c1	-14	7	8	2	20	43*
CC(=O)N(CCCc1ccc(C(C)(C)C)cc1)CCCN(C)C	-32	0	-2	1	38*	1
O=[N+]([O-])c1ccc(COc2ccc(Br)cc2CN2CCOCC2)cc1	-9	90*	1	2	2	8
C/C(=N\NC(=O)c1cccc(Br)c1)c1ccccn1	39	·	12	·	-6	-4
Cc1ccc(C(C)C)c(OCc2ccc(C(=O)N/N=C/c3ccc(O)c(O)c3)cc2)c1	-28	78*	8	39*	-17	-7
CN(C)CCCNC(=S)N(CCCN(C)C)Cc1cc2cc3c(cc2[nH]c1=O)OCO3	-21	·	1	·	17	-10
SMILES	KLF5 inhibitor	BaF3 parental	IEC-6 cytotox	Ba/F3 V617F tox	FID counter	GPR7 antag
O=C(N/N=C/c1ccc2c(c1)OCO2)c1ccc(NC(=O)c2ccccc2Cl)cc1	28	·	6	·	-22	12
C#CCOCCOCCOCCNc1nc(N2CCN(C(=O)[C@H]([C@@H](C)CC)n3cc([C@@H](N)CO)nn3)CC2)nc(N2CCN(C(=O)[C@H](CCCCN)n3cc([C@@H](N)CC(C)C)nn3)CC2)n1	3	-3	-6	-2	43*	-18
CCOC(=O)C1(CCOC)CCN(Cc2cnc(-c3cccc(C)c3)nc2)CC1	-29	1	-2	1	-5	-19
Cc1nn(CC(=O)Nc2nnc(CC(=O)N3CCCC3)s2)c(=O)c2ccccc12	-34	6	-5	0	-1	18*
CCOc1ccc(C(=O)c2cccs2)cc1	-56	5	-12	-3	-3	-1
CCCCCCn1c(NCC)nc2c1c(=O)n(C)c(=O)n2C	-15	59*	16	54*	-14	6
O=C(O)CC1S/C(=N/N=C/C=C/c2ccccc2)NC1=O (configuration not stated)	-32	97*!	10	3	-16	-9
CCCOC(c1ccccc1)(c1ccc(C(F)(F)F)cc1)C(Oc1nc(C)cc(C)n1)C(=O)O (configuration not stated)	70*	·	2	·	-23	5
Cc1cc[n+](CC(=O)c2ccccc2)c2ccccc12	-14	10	2	-3	10	-4
COc1ccc(C(=O)NNC(=S)NC(=O)/C=C/c2cccs2)cc1	-31	8	-4	-2	-7	-3
O=S1(=O)N=C(N2CCN(Cc3ccc4c(c3)OCO4)CC2)c2ccccc21	-13	8	6	3	-8	-11
COc1ccc(-n2c(-c3ccc(Br)cc3)nc(=S)c3c2CCCC3)cc1	-11	4	-1	-3	1	-10
CCc1nnc(NC(=O)CSc2nnc(-c3c[nH]c4ccccc34)n2C)s1	-28	0	-3	-2	-20	-8
Cc1cc(OCCCn2cnc3ccccc3c2=O)ccc1[N+](=O)[O-]	-5	4	-2	2	-4	-5
COc1ccc(C(=O)N2CCN(c3ccc(C)cc3)CC2)cc1OC	-25	7	-2	-1	-29	16*
CN(C)c1cc[n+](CC(=O)c2ccc(OC(F)F)cc2)cc1	-16	47*	-3	40*	1	6
C=CCn1c(C(C)NC(=O)CCC)nc2ccccc21 (configuration not stated)	-22	5	-4	7	-3	20*
CCCC[n+]1c2ccccc2cc2ccccc21	-26	·	-5	·	38*	34
COc1ccc(CN=C2NN=C(c3ccccc3)CS2)cc1	-20	0	3	-3	-9	-6
COCn1c(-c2ccccc2)nc2ccccc21	-6	2	-1	-3	0	-6
CCCCCCCNC1=CC(=O)CC(c2ccco2)C1 (configuration not stated)	4	38*	5	29*	-28	-1
Cc1ccc(CS(=O)(=O)CCC(=O)NCCN(C)Cc2ccccc2)cc1	-41	6	0	2	4	-10
CN(C)c1ccc([C@@H]2[C@@H]([N+](=O)[O-])[C@H]3C=Cc4ccccc4N3[C@H]2C(=O)c2ccc(Cl)cc2)cc1	-1	40*	0	7	-4	2
O=C(Nc1ccccc1C(F)(F)F)N1CCN(c2ccccn2)CC1	-11	89*	5	0	-3	3
